# From PubChem BioAssay (NCATS)
# Records with an inconclusive call do not appear. The source made the active and inactive calls.
# Assay: qHTS for identification of novel therapeutic agents for treatment of microphthalmiaassociated transcription factor (MiT) renal cell carcinoma (RCC) (AID 1963991)
# Details: CellTiter-Glo, 48 h; for Potency: active = Z-AUC below -0.8 in all three lines; for z-score: stronger effect = lower value
# Excerpt: PI: Marston Linehan Ph.D.
# Urologic Oncology Branch, Center for Cancer Research (CCR)
# National Cancer Institute (NCI), National Institute of Health (NIH), Bethesda, Maryland
# MiT-Renal Cell Carcinoma (RCC) is characterized by genomic translocations involving microphthalmia-associated transcription factor (MiT) family members TFE3, TFEB, or MITF. MiT-RCC represents a specific subtype of sporadic RCC that is predominantly seen in young patients and can present with heterogeneous histological features making diagnosis challenging. Moreover, the disease biology of this aggressive cancer is poorly understood and there is no accepted standard of care therapy for patients with advanced disease. Tumor-derived cell lines have been established from human TFE3-RCC providing useful models for preclinical studies. TFE3-RCC tumor derived cell lines and their tissues of origin were characterized by IHC and gene expression analyses. An unbiased high-throughput drug screen was performed to identify novel therapeutic agents for treatment of MiT-RCC. Potential therapeutic candidates were validated in in vitro and in vivo preclinical studies. Mechanistic assays were conducted to confirm the on-target effects of drugs. The results of a high-throughput small molecule drug screen utilizing three TFE3-RCC tumor-derived cell lines identified five classes of agents with potential pharmacological efficacy, including inhibitors of phosphoinositide-3-kinase (PI3K) and mechanistic target of rapamycin (mTOR), and several additional agents, including the transcription inhibitor Mithramycin A. Upregulation of the cell surface marker GPNMB, a specific MiT transcriptional target, was confirmed in TFE3-RCC and evaluated as a therapeutic target using the GPNMB-targeted antibody-drug conjugate CDX-011. […] The results of the high-throughput drug screen and validation studies in TFE3-RCC tumor-derived cell lines have provided in vitro and in vivo preclinical data supporting the efficacy of the PI3K/mTOR inhibitor.
# SEQUENCE No. (e.g., 1, 2, 3, etc.); […] (e.g., Cells, Incubation, Reagent, etc.); VALUE; DESCRIPTION.
# 1; Cells; 3 uL; white, solid-bottom Grenier assay plate.
# 2; Compounds; 23 nL; Kalypsis pin-tool (Wako USA).
# 3; Incubation; 48 hr; 37 C, 5% CO2, 95% humidity.
# 4; Reagent; 3 uL; CellTiter-Glo reagent (Promega).
# 5; Incubation; 15 min; room temperature.
# 6; Detection; Luminescence; ViewLux plate reader (PerkinElmer).
# NOTES (numbers refer to Sequence numbers above)
# 1. Quantitative high-throughput screening (qHTS) of 1912 pharmacologically defined small molecule compounds was conducted on three TFE3-fusion cell lines bearing three different fusion partners (UOK109, UOK124, UOK145). Briefly, 500 cells in complete growth media were plated into white, solid-bottom, 1536-well tissue culture treated plates (Grenier Cat. 789173-F) using a Multidrop Combi cassette dispenser.
# 2. Twenty-three nanoliter of 1912 pharmacologically defined small molecule compounds of the NCATS Mechanism Interrogation PlatE (MIPE) version 4.0 were added to each assay plate using a Pintool Dispenser (Wako) equipped with 1536 pin head.
# 3. Plates were covered with stainless steel gasketed lids and incubated for 48 hours at standard cell culture conditions.
# 4. Viability was assessed by adding 3uL of CellTiter-Glo detection reagent (Promega).
# 5. Plates were covered with gasket lids and incubated for 15 minutes at room temperature.
# 6. Luminescence was measured on a ViewLux plate reader (PerkinElmer). Post-screen data processing used DMSO controls as 100% viability and empty wells as 0% viability and dose response curve fitting was done for all 11 concentrations for each compound.
# [1] = TFE3-RCC UOK109 viability, measured here: UOK109 Z-AUC
# [2] = TFE3-RCC viability, measured here: UOK124 Z-AUC
# [3] = TFE3-RCC viability, measured here: UOK145 Z-AUC
# Potency is read from the fitted curve at half-maximal effect.
Compound,Potency (TFE3-RCC UOK109 viability),z-score [1],z-score [2],z-score [3]
COc1ccc(-c2ccc3c(N4CCOC[C@H]4C)nc(N4CCOC[C@H]4C)nc3n2)cc1CO,0.0935 µM (active),-1.8,-2.87,-2.13
Oc1cccc(-c2nc(N3CCOCC3)c3oc4ncccc4c3n2)c1,4.81 µM (active),-1.31,-1.8,-2.03
CC(C)OC(=O)C1=CN(C(=O)c2ccc(F)c(F)c2)CC(C)(C)c2c1[nH]c1ccccc21,–,0.178,0.0335,-0.0962
NC[C@H](O)c1ccc(O)c(O)c1,–,0.441,0.472,0.785
Oc1ccc(C2CNCCc3c2cc(O)c(O)c3Cl)cc1 (stereo unspecified),–,0.257,0.218,0.231
O=NN(CCCl)C(=O)NCCCl,–,-0.0741,1.48,-0.0256
NS(=O)(=O)c1cc2c(cc1Cl)NC=NS2(=O)=O,–,0.178,0.944,0.209
COc1nc(-c2ccc3c(c2)OCO3)n(-c2ccc(NC(=O)CSc3ccccc3)cc2)n1,–,0.687,0.0138,0.717
CC(C)(C)NCC(O)c1ccc(O)c(CO)c1 (stereo unspecified),–,0.712,0.591,2.94
CC(C)(Sc1ccc(CCN(CCCCC2CCCCC2)C(=O)NC2CCCCC2)cc1)C(=O)O,–,0.806,0.0749,0.555
O=c1[nH]cnc2[nH]ncc12,–,0.431,0.33,0.0964
CCN(CC)CCCC(C)Nc1nc(C)cc(Nc2ccc3nc(C)cc(N)c3c2)n1 (stereo unspecified),–,0.273,0.864,0.237
O=C(O)COCCN1CCN(C(c2ccccc2)c2ccc(Cl)cc2)CC1 (stereo unspecified),–,0.871,0.439,0.674
